Source: PubChem (University of Pittsburgh Molecular Library Screening Center)
HIV RNase H inh = inhibitors of HIV-1 reverse transcriptase RNase H | RT-RNase H RNA/DNA duplex cleavage, fluorescence | inhibition, % at 10 µM | 65,000 tested, 1.9% active | AID 565; in the data active = inhibition above about 50%
A number is an active result; 0 = inactive. This is one part of a sample in which hits are shown more often than they occur.

SMILES	HIV RNase H inh
COc1ccc(CCC(=O)Nc2ccc(-c3noc(-c4ccc(OC)c(OC)c4)n3)cc2)cc1	61
Cc1cc(C)n2nc(SC3CCCCN(C(=O)c4ccc(F)cc4)C3=O)nc2n1 (configuration not stated)	0
COc1ccc(C)cc1NS(=O)(=O)c1cccc2nonc12	0
COc1cccc2cc(-c3nnc(SCC(=O)Nc4cc(C(F)(F)F)ccc4Cl)n3N)oc12	64
CC1CCCCC1NC(=O)CSc1nnc(-c2ccccc2)n1N (configuration not stated)	0
CCn1c(=O)cc(SCC(=O)NCCN2CCN(Cc3ccccc3)CC2)c2ccccc21	0
CCN(CC)c1ccc(C(=O)Nc2cccc(F)c2)cc1	0
COC(=O)Cc1cc(=O)[nH]c(/N=C(/NC(=O)c2ccccc2)Nc2ccccc2C)n1	53
COc1ccc(-n2c(SCCC#N)nnc2-c2cc(Cl)ccc2OC)cc1Cl	0
CCCn1c(SCC(=O)N2CCN(S(=O)(=O)c3ccc(Cl)cc3)CC2)n[nH]c1=O	0
Cc1ccc(NC(=O)CSc2nnc(-c3ccncc3)n2N)cc1C	0
COc1cccc(C(c2sc3nc(C)nn3c2O)N2CCC3(CC2)OCCO3)c1 (configuration not stated)	0
O=c1nc2s/c(=C\c3ccco3)c(=O)n2nc1Cc1ccc(F)cc1	53.1
CCCNS(=O)(=O)c1ccc(OCC(=O)NCc2ccc3c(c2)OCO3)cc1	0
Cc1cc(C)nc(N2CCCC(C(=O)NC(C)CCc3ccco3)C2)n1 (configuration not stated)	0
c1cnc(Oc2ccc(-c3nnco3)cc2)cn1	0
C=CCn1c(N)c(C(=O)NCc2ccco2)sc1=S	0
Cc1ccc(C)c(N2CCN(C(=O)CN(C)S(=O)(=O)c3cnc[nH]3)CC2)c1	0
COC(=O)c1sc(=S)sc1C(=O)OC	52
Cc1ccc(/C=c2\sc3nc(-c4ccco4)nn3c2=O)o1	0
O=c1c2nnn(Cc3ccccc3)c2ncn1C/C=C/c1ccccc1	0
CCOc1ccccc1N1Cc2cc(C)c(C)cc2C1	52.7
O=C(OCc1nnc(-c2ccccc2)o1)c1ccc2c(c1)OCCO2	0
Cc1cccc(-n2c(-c3ccco3)nc3ccccc3c2=O)n1	0
COC(=O)c1ccc(N2C(=O)CC(NCc3ccccc3)C2=O)cc1 (configuration not stated)	0
SMILES	HIV RNase H inh
CCOC(=O)CSc1nc2cc(C(=O)N3CCC(C(N)=O)CC3)ccc2c(=O)n1-c1ccccc1	0
Cn1c(=O)c2c(nc(SCC(=O)NC3CCCCC3)n2C)n(C)c1=O	0
Cc1ccc2cc3cc(C(=O)NCc4ccco4)oc3nc2c1	51
CCC(C)C(NC(=O)c1ccccc1NC(=O)c1ccco1)C(=O)O (configuration not stated)	0
COc1ccc(Nc2ncnc3c2cnn3-c2cccc(C)c2)cc1OC	0
Cn1cc(C(=O)NCCN2CCN(c3ccccc3F)CC2)c2c3ccccc3n(C)c2c1=O	0
Cc1ccc(S(=O)(=O)NCCOC(=O)Nc2sc(=S)n(C)c2C)cc1	50
CCOC(=O)/C(C#N)=C(\N)C(C)C(=O)Nc1ccccn1 (configuration not stated)	0
O=C(Nc1ccccc1C(=O)NCc1ccco1)c1ccccc1	0
Cc1nnc2sc(-c3cc4ccccc4o3)nn12	0
CCCCOc1ccccc1NC(=O)CC1SC(=NCC)N(CC)C1=O (configuration not stated)	0
COC(=O)c1ccc(C(=O)OC)c(NC(=O)c2cc3ccccc3o2)c1	0
COc1ccc(S(=O)(=O)N2CCCC(C(=O)N3CCOCC3)C2)cc1C (configuration not stated)	0
CCOc1ccc2cc(C#N)c(SCC(=O)N3CCC(C)CC3)nc2c1	0
COc1ccccc1N1C(=O)CC(Sc2nccc(C)n2)C1=O (configuration not stated)	60
COC(=O)c1cc(OC)c(OC)cc1NC(=O)c1oc2ccccc2c1C	0
COc1ccccc1-c1nnc(NC(=O)c2ccc(S(=O)(=O)N(C)C)cc2)o1	0
CN(C)c1nc(-c2ccccc2)c2cnn(Cc3ccccc3)c2n1	0
Cc1noc(C)c1CSc1nnnn1-c1ccc(Cl)cc1	0
CCOc1ccc(N2C(=O)CC(Sc3nccc(C)n3)C2=O)cc1 (configuration not stated)	0
CCC(C)NCC(=O)Nc1ccc(-c2nc3cc(NC(=O)CNC(C)CC)ccc3o2)cc1 (configuration not stated)	0
COc1ccc(Cc2nn3c(-c4ccccc4Br)nnc3s2)cc1	0
CCNC(=O)c1c(N)sc2c1CCCCC2	57
Cc1ccsc1C1NC(=O)c2c(sc3c2CCCC3)N1 (configuration not stated)	58
O=C(CSc1nnc(-c2cccs2)n1-c1ccccc1)N1CCc2ccccc21	0
SMILES	HIV RNase H inh
CC(=O)C1=C(C)Nc2ncnn2C1c1ccc(Cl)cc1Cl (configuration not stated)	0
Cc1cccc(NC(=O)C2CCCN2S(=O)(=O)c2cccc3cccnc23)c1 (configuration not stated)	0
COCCn1c(Sc2ccc(C)cc2)nc2c1c(=O)[nH]c(=O)n2C	0
COc1ccc(-n2nc3c(c2NC(=O)c2cc4ccccc4oc2=O)CS(=O)(=O)C3)cc1	0
Nc1nc(-c2ccc(Br)s2)c(Br)s1	0
CCOC(=O)N1CCN(C(=O)c2ccc(NC(=O)c3ccc(C)cc3)cc2)CC1	0
CN1C(=O)c2cccc(NC(=O)CCc3ccccc3)c2C1=O	0
Cc1cc2c(c(=O)o1)C(C13C=CC(CC1)C3)C(C#N)=C(N)O2 (configuration not stated)	0
CCCCN(CC)S(=O)(=O)c1ccc(C(=O)Nc2nnc(-c3ccccc3Cl)o2)cc1	0
COc1ccc(-n2nc(C(=O)NCC(=O)NCc3ccco3)c3ccccc3c2=O)cc1	0
CCC(C)C(NC(=O)c1ccccc1NC(=O)c1ccc(OC)cc1)C(=O)NCc1ccco1 (configuration not stated)	55
CCOc1ccccc1N1CCN(Cc2cccc(OC)c2OC)CC1	0
O=C(CSc1c2c(nc3ccc(Cl)cc13)CCCC2)N1CCN(C(=O)c2ccco2)CC1	0
O=S(=O)(Nc1ccccc1Cl)c1ccc(F)cc1	0
CCCCC(=O)Nc1ccc(Cl)cn1	0
COc1ccc(-c2c3c(=O)n(C)c(=O)n(C)c3cn2-c2cc(OC)ccc2OC)cc1	0
Cc1cc(Cl)ccc1OCC(=O)NCCC(=O)O	0
O=C(CSc1ccccn1)c1ccc(F)cc1	65
COc1ccc(-c2nnc(SCC(=O)c3cccs3)o2)cc1	0
CNC(=O)ON(C(=O)NC)C1N(C)C(=S)SC1(C)C (configuration not stated)	0
O=C(NCc1cccs1)c1cc(-c2cccs2)on1	0
CC(/C=C/c1ccccc1)NC(N)=O (configuration not stated)	0
COc1ccc2[nH]c(=O)c(CN(C(C)=O)c3cccc(C)c3)cc2c1	0
CCOc1ccc(N(CC(=O)N2CCc3ccccc32)S(=O)(=O)c2c(C)noc2C)cc1	0
CCOC(=O)c1ccc2c(c1)C1C=CCC1C(C(=O)O)N2 (configuration not stated)	52
SMILES	HIV RNase H inh
Cc1cc(Nc2ccc(N3CCC(C)CC3)cc2)n2ncnc2n1	0
CCOC(=O)C1=C(N)OC2=C(C(=O)CC(C)(C)C2)C1c1ccccc1OCC#N (configuration not stated)	0
O=C(NCc1ccco1)c1sc(=S)n2c1[nH]c(=O)c1ccccc12	58
CCCn1nnc(NC(=O)COc2ccc(C3CCCCC3)cc2)n1	0
Cn1c(=O)cc(SCC(=O)NCCCN2CCN(c3ccccc3F)CC2)c2ccccc21	0
O=C(CN(Cc1ccccc1F)S(=O)(=O)c1ccc(Cl)cc1)NCCCO	0
CCC(C)C(NS(=O)(=O)c1ccc(C)cc1)C(=O)NCCN1CCOCC1 (configuration not stated)	0
O=C(CCCC(=O)N(CC(=O)NC1CCCC1)Cc1ccc2c(c1)OCO2)Nc1ccccn1	0
O=C(CSc1nnc(-c2ccc(Cl)cc2)o1)N1CCN(c2ccccc2)CC1	50
Cc1cc(C)cc(N(CC(=O)N2CCc3ccccc32)S(=O)(=O)c2c(C)noc2C)c1	0
Cc1ccc(C2CC(c3ccc(C)cc3)n3nc(N)nc3N2)cc1 (configuration not stated)	0
